TDP-43 yeast inh = qHTS of TDP-43 Inhibitors; Potency, µM (top dose mostly 46.1 µM), for inactives: top-dose growth rescue (activation), hits mostly activators; 410,000 tested, 1.8% active; TDP-43 expressing yeast growth rescue, BacTiter-Glo, 24 h; note: % of control where 0% means no effect; nearly all actives have a fitted effect of over 50% in size
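Readout is BacTiter-Glo luminescence of cell growth, so inhibitors register as activators. TDP-43-expressing yeast at OD600=0.02 in galactose medium, after raffinose pregrowth to mid-log, were incubated with compound for 24 hr at 30 deg C.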
Mito fusion act = qHTS Assay for Small Molecule Inhibitors of Mitochondrial Division or Activators of Mitochondrial Fusion | Potency, µM (highest dose often 46.1 µM), for the others: at the top dose growth rescue (activation), hits mostly activators | 320,000 tested, 0.23% active | AID 485298, 2010 | S. cerevisiae fusion-defective mutant growth rescue, CellTiterGlo 48 h; note: % of control where 0% means no effect; nearly all actives have a fitted effect of over 45% in size
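Read-out: ATP-based luminescence (CellTiterGlo, 10 min ambient) reporting growth of fusion-defective ts yeast after 48 hours at 37C on glycerol/ethanol YPEG medium in the presence of compound.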
FUS yeast rescue = qHTS for Suppressors of FUS Proteinopathy: Primary screen using FUS-linked yeast assay; S. cerevisiae FUS-expressing, growth rescue, OD600, 24 h; Potency, µM (highest dose often 76.6 µM), usual class: activators; 390,000 tested, 0.24% active; AID 1347120, 2019;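 note: plate controls were DMSO vehicle for no effect and reference control for full effect; nearly all actives have a fitted effect of over 55% in size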
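FUS-expressing yeast, raffinose-pregrown, induced in 2% galactose minimal medium at OD 0.005; compounds in a dilution series, 24hr at 30C. Growth restoration read as absorbance at 600 nm. CP55940 positive control, DMSO negative.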
aSyn rescue = qHTS of alpha-syn Inhibitors; 370,000 tested, 0.14% active; Potency, µM (titrated, usually from 46.1 µM), for inactives: at the highest dose growth rescue (activation), actives largely listed as activators; Yeast expressing alpha-synuclein, growth rescue, BacTiter-Glo, 24 h; note: % of control where 0% means no effect; nearly all actives have a fitted effect of over 65% in size
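Galactose-induced alpha-syn yeast (OD600=0.02, raffinose-pregrown) + pinned cpd, 24 hr, 30 deg C; growth by BacTiter-Glo luminescence. Growth restoration scores as activation.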
Abeta yeast res = qHTS for compounds that reverse cellular toxicity of Amyloid beta (A-beta) peptide in yeast: Primary Screen; yeast expressing A-beta42, growth rescue, OD600, 48 h; response scale: 0% DMSO, 100% iron-clioquinol control; 410,000 tested, 0.063% active; Potency, µM (top dose mostly 46.1 µM), hits mostly activators; note: nearly all actives have a fitted effect of over 55% in size
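Yeast A-beta toxicity model in growth medium with pinned compounds, 48 h at 30 C; growth read as absorbance at 600 nm. Normalized to FeCl3/clioquinol equimolar mix (positive) and DMSO (negative).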
The depositor's hits bear a star; [ ] = another dose, or the depositor's remark. Rows were chosen to be rich in hits. Some 2.2% of all compounds tested hit in one or more screens of this group. Calls come from the whole dose curve; as a rule, active = well fitted curve in the direction sought with a large enough effect; inconclusive = small, poorly fitted or top-dose-only effect, or another doubt; inactive = no such curve, though single readings can be large; an effect the other way counts as inactive or inconclusive. Potency is the fitted concentration of half-maximal effect.

Cc1cc(C(=O)Nc2c(F)cc(F)cc2Br)cs1 was read as TDP-43 yeast inh 13µM*, Mito fusion act 3%, FUS yeast rescue inactive, aSyn rescue 14% and Abeta yeast res inactive.
`C/C(=N/NS(=O)(=O)c1ccc(Cl)cc1)c1cccc(NC(=O)c2ccc(Cl)cc2Cl)c1` gave TDP-43 yeast inh 13µM*, Mito fusion act 15%, FUS yeast rescue inactive, aSyn rescue 6% and Abeta yeast res inactive.
Screening CCCN1CNc2c(c(=O)[nH]c(=S)n2CCc2cc(OC)cc(OC)c2)C1 returned aSyn rescue 1%.
Screening COc1ccccc1OCC(=O)/C=C1/N(C)c2ccccc2C1(C)C returned TDP-43 yeast inh 14µM*, Mito fusion act 3%, FUS yeast rescue inactive, aSyn rescue 1% and Abeta yeast res inactive.
O=C(N/N=C/C=C/c1ccc([N+](=O)[O-])cc1)C1COc2ccccc2O1 (stereo not drawn) was read as TDP-43 yeast inh 0%, Mito fusion act 4%, FUS yeast rescue inactive, aSyn rescue 12% and Abeta yeast res inactive.
Screening O=C(Cc1ccccc1)Nc1ccc(Br)c(Cl)c1 returned TDP-43 yeast inh 24%, Mito fusion act 14µM*, FUS yeast rescue inactive, aSyn rescue -5% and Abeta yeast res inactive.
For Cc1ccc(C)c(OCc2nc3ccc(S(=O)(=O)Nc4c(C)n(C)n(-c5ccccc5)c4=O)cc3[nH]2)c1 the results were TDP-43 yeast inh -5%[0.397 µM], Mito fusion act -3%, FUS yeast rescue 35µM*, aSyn rescue 8% and Abeta yeast res inactive.
For COC(=O)[C@H](C(C)C)N1CCc2nnn(Cc3ccc(C)cc3)c2-c2cc(F)ccc2S1(=O)=O the results were FUS yeast rescue inactive.
For C=CS(=O)(=O)N(Cc1nnn(Cc2ccccc2)c1Br)[C@@H](CC(C)C)C(=O)OC the results were FUS yeast rescue inactive.
Screening COc1ccc(OC)c2sc(N3CCN(C(=O)C(C)(C)C)CC3)nc12 returned TDP-43 yeast inh 22µM*, FUS yeast rescue inactive and Abeta yeast res inactive.
O=c1c2ccccc2nnn1Cc1cccc2ccccc12 was read as TDP-43 yeast inh 13µM*, Mito fusion act 2%, FUS yeast rescue inactive, aSyn rescue -1% and Abeta yeast res inconclusive.
Screening Cc1ccc(/C(N)=N/OC(=O)c2ccc3ccccc3c2)cc1 returned TDP-43 yeast inh 1.3µM*, Mito fusion act 4%, FUS yeast rescue inactive, aSyn rescue -44% and Abeta yeast res inactive.
Screening COc1ccc(-c2nc3ccc(Cl)cn3c2Cc2cccc(Cl)c2)cc1OC returned TDP-43 yeast inh 35µM*, FUS yeast rescue inactive, aSyn rescue 3% and Abeta yeast res inactive.
For Clc1ccc(-c2cc3ccccc3[nH]2)cc1 the results were TDP-43 yeast inh 10µM*, Mito fusion act 2%, FUS yeast rescue inactive, aSyn rescue -31% and Abeta yeast res inactive.
Screening COC(=O)[C@]12C[C@H](CC(=O)N3CCOCC3)C(=O)N(Cc3ccco3)C1=C[C@H](C(C)(C)C)O[C@@H]2C returned FUS yeast rescue inactive.
CCc1ccc(CCNC(=O)OC2CC3CC2[C@H]2CCCCN2[C@H]3C)cc1 (stereo partly drawn) was read as FUS yeast rescue inactive.
For Cn1ccc2c(-c3ccc(C(C)(C)C)cc3)cc3c(c21)C1CCC3C1 (stereo not drawn) the results were TDP-43 yeast inh 12%, FUS yeast rescue inactive, aSyn rescue -6% and Abeta yeast res inactive.
`COc1cccc(Nc2nc(N)c([N+](=O)[O-])c(NCc3ccccc3)n2)c1` gave TDP-43 yeast inh 25µM*, Mito fusion act inconclusive, FUS yeast rescue inactive, aSyn rescue 2% and Abeta yeast res inactive.
For CCn1c2ccccc2c2cc(C=NNC(=O)c3cc(-c4ccc(OC)cc4)n[nH]3)ccc21 the results were FUS yeast rescue inactive.
Cc1cc(-c2c(C)[nH]n(-c3ccc(Cl)cc3)c2=O)n[nH]1 was read as TDP-43 yeast inh 22µM*, Mito fusion act 0%, FUS yeast rescue inconclusive, aSyn rescue inconclusive and Abeta yeast res inactive.

Screening data from PubChem BioAssay.
